HCMV inh: inhibitors of human cytomegalovirus | activity change, negative = inhibition, % at 57.5 µM | AID 1259415 | hit rate 4.5% among 410,000 | HFF cells, HCMV-luciferase reporter, 72 h; active compounds read low; in the data active means activity change below about -60%; inconclusive means no clear call, values can overlap the other calls; inactive means above about -39%
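Two-dose cell screen: HFF monolayers treated with compounds and infected with luciferase-expressing HCMV at 1 PFU/cell, 72 h at 37C, then lysed for luciferase measurement.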
VACV mCherry inh: inhibitors of vaccinia virus infection (mCherry reporter signal); Vaccinia virus mCherry reporter infection, fluorescence; Potency, µM (titrated, usually from 36.5 µM), without a hit: top-dose activity change, negative = inhibition, actives largely listed as inhibitors; hit rate 0.63% among 310,000; calls by dose curve; tested in A549 cells; further: potency means the concentration at half of the fitted maximal effect; nearly all actives have a fitted effect of over 35% in size
FMDV antiviral: antivirals against foot and mouth disease virus | AID 1159524 | FMDV antiviral cell-based qHTS | hit rate 1.2% among 410,000 | Potency, µM (doses to about 57.9 µM), for the others: at the highest dose activity change, negative = inhibition, most hits filed as inhibitors; calls by dose curve; tested in HEK293T cells; further: read-out not given here; potency means the concentration at half of the fitted maximal effect; nearly all actives have a fitted effect of over 45% in size
Vaccinia Venus: vaccinia inhibition (Venus reporter); Vaccinia virus Venus reporter expression, fluorescence; Potency, µM (top dose mostly 36.5 µM), for inactives: at the top dose activity change, negative = inhibition, actives largely listed as inhibitors; hit rate 0.46% among 330,000; AID 720580; calls by dose curve; tested in A549 cells; further: potency means the concentration at half of the fitted maximal effect; nearly all actives have a fitted effect of over 30% in size
HCV inh: inhibitors of hepatitis C virus infection; Potency, µM (titrated, usually from 41.8 µM), inactives show at the highest dose activity change, negative = inhibition, most hits filed as inhibitors; hit rate 3.4% among 340,000; Huh7.5.1 HCVcc-Cre infection, luciferase reporter, 44 h; active means well fitted inhibition curve with a large enough effect; inconclusive means small, poorly fitted or top-dose-only effect, or another doubt; inactive means no such curve, though single readings can be large or run the other way; further: potency means the concentration at half of the fitted maximal effect
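After 44 h co-culture of compound, cells and HCVcc-Cre (~0.5 moi), substrate is added for 15 min at room temperature and luciferase measured over 15 sec. Cells were seeded at 1,000/well and pre-cultured 4 h.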
An asterisk follows results filed as active; [ ] = remark or other dose. Shown are actives, neighbours in structure and some others; about 7.3% of the full set was active somewhere. On the % scale 0 is the no-effect control and ±100 the full control effect.

Screening CC1=C(C(=O)Nc2cccnc2)C(c2ccccc2)n2nc(-c3ccc(O)cc3)nc2N1 (centres undefined) returned HCMV inh 26, VACV mCherry inh 5%, FMDV antiviral 7% and Vaccinia Venus -11%.
COc1ncccc1C(=O)N1CCCC(C(=O)Nc2cccc(-c3ccc(F)cc3)c2)C1 (centres undefined) was read as HCMV inh inconclusive, VACV mCherry inh inconclusive, FMDV antiviral inconclusive and Vaccinia Venus -19%.
For COc1ccc(-c2oc3ncn(CCN4CCOCC4)c(=N)c3c2-c2ccc(OC)cc2)cc1 the results were HCMV inh inconclusive, FMDV antiviral inconclusive and HCV inh 13µM*.
Screening O=C(/C=C/NNC(=O)c1ccccc1)c1ccc(Br)cc1 returned HCMV inh 39, VACV mCherry inh -15%, FMDV antiviral 7%, Vaccinia Venus 1% and HCV inh 2.2µM*.
Nc1nnc(SCC(=O)NNC(=O)c2ccc(Cl)cc2)s1 was read as HCMV inh -73*, FMDV antiviral -29% and HCV inh 19%.
Screening CCOC(=O)COc1ccccc1C1C(C(=O)OC)=C(C)NC2=C1C(=O)c1ccccc12 (centres undefined) returned HCMV inh -9, VACV mCherry inh -14%, FMDV antiviral -18% and Vaccinia Venus -15%.
`FC(F)(F)c1ccccc1-c1nccc(NCc2ccccc2)n1` gave VACV mCherry inh inactive, FMDV antiviral -13% and Vaccinia Venus 0%.
For COc1ccc2c(c1)c(CCN)c(C)n2Cc1ccccc1 the results were HCMV inh -14, VACV mCherry inh -14%[7.34 µM], FMDV antiviral -10%, Vaccinia Venus -7%[7.34 µM] and HCV inh inconclusive.
Screening Cc1cccc(NC(=O)c2nc[nH]c2C(=O)NCc2ccccc2)c1 returned HCMV inh -61*, VACV mCherry inh -16%, FMDV antiviral -12%, Vaccinia Venus inconclusive and HCV inh inconclusive.
Screening CC(C)(O)/C=C/C(=O)[C@](C)(O)C1[C@H](O)C[C@@]2(C)C3CC=C4C(C[C@H](O)[C@@H](O)C4(C)C)[C@]3(C)C(=O)C[C@]12C (some centres undefined) returned VACV mCherry inh inconclusive, FMDV antiviral inconclusive, Vaccinia Venus 1.6µM* and HCV inh inconclusive.
`O=C(N/N=C/c1ccc(Cl)c([N+](=O)[O-])c1)c1cc(-c2ccc3c4c(cccc24)CC3)n[nH]1` gave HCMV inh -74*, VACV mCherry inh -22%, FMDV antiviral -26%, Vaccinia Venus 2% and HCV inh -8%.
O=C(Nc1ccc2nc3n(c(=O)c2c1)CCCC3)c1cncc(Br)c1 was read as HCMV inh -63*, VACV mCherry inh inactive, FMDV antiviral -9%, Vaccinia Venus -14% and HCV inh inconclusive.
Screening Nc1cc2ccncc2c2ccccc12 returned HCMV inh -96*, VACV mCherry inh -8%, FMDV antiviral -21%, Vaccinia Venus -25% and HCV inh -25%.
Screening CCCCOc1ccc(CN(CCO)CCO)cc1[N+](=O)[O-] returned HCMV inh 0, FMDV antiviral 20% and HCV inh 1%.
`Cc1cc(C)n(-c2nc(NCC(C)O)c3c4c(sc3n2)COC(C)(C)C4)n1` (centres undefined) gave HCMV inh -10, FMDV antiviral -1% and HCV inh -13%.
For CC12CCCCCC3=CC(=O)C=C[C@]31OCC2 (some centres undefined) the results were HCMV inh -23.
`CN1CCN(C2Cc3ccccc3Sc3ccc(Cl)cc32)CC1` (centres undefined) gave HCMV inh -11, VACV mCherry inh inconclusive, FMDV antiviral inconclusive, Vaccinia Venus -29% and HCV inh inconclusive.
Screening O=C(N/N=C\c1ccc(Cl)s1)c1ccc(Cn2cccn2)o1 returned HCMV inh -26, VACV mCherry inh -3%, FMDV antiviral 9%, Vaccinia Venus -3% and HCV inh -6%.
`CCN(CC)c1ccc(/C=C(\C#N)c2nc(-c3cccs3)c(NC(C)=O)s2)cc1` gave HCV inh 13µM*.
`CN1C(=O)NC(=O)/C(=C/c2ccc([N+](=O)[O-])s2)C1=O` gave HCMV inh 68, VACV mCherry inh inactive, FMDV antiviral inconclusive, Vaccinia Venus 20% and HCV inh 13%.

Bioassay records deposited in PubChem by National Center for Advancing Translational Sciences (NCATS).
